D3 ag = activates the human D3 dopamine receptor | P35462 | D3R DiscoveRx beta-arrestin cells, luminescence, 90 min | max activation, % | 410,000 compounds, 0.58% hits | AID 652048; in the data active = max activation above about 30%; note: 0% is about no effect
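Agonist-mode cell screen: cells plated at 1500/well and incubated overnight at 37 °C, then exposed to library compounds for 90 min at 37 °C. Detection reagent was added for 30–60 min at room temperature, and luminescence was read.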
D1 antagonist = human D1 dopamine receptor antagonism; HEK293 TREx D1 cells, calcium flux, dopamine EC80; stronger effect = lower value; activity change, negative = inhibition, % at 10 µM; 360,000 compounds, 3.2% hits; AID 504652; in the data active = activity change below about -30%; note: % is set by controls: 0 for no effect and ±100 for the full control effect
Target sequence (P21728 whole entry, looked up): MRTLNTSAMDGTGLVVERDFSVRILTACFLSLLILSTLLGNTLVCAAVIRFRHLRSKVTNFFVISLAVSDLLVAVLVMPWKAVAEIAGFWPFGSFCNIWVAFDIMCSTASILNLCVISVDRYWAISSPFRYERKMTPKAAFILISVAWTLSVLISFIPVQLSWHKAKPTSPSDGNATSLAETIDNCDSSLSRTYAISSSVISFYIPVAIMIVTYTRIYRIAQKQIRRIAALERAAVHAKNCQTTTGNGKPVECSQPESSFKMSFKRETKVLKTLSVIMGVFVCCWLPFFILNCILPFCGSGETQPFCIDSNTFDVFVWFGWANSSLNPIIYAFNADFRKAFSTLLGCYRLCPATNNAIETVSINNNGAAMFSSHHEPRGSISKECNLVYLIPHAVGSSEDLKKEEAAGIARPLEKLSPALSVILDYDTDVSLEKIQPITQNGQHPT
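Using tetracycline-induced force-coupled D1 Hek293 cells and a calcium dye, signals were followed for 180 s after compound, then for 180 s after EC80 dopamine, to detect inhibitors.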
D1 PAM = potentiators of human D1 dopamine receptor. potentiation, % at 10 µM. HEK293 TREx D1 cells, calcium flux, dopamine EC20 potentiation. 360,000 compounds, 0.036% hits; in the data active = potentiation above about 30%; note: 0% is about no effect
D3 antag = blocks the human D3 dopamine receptor; P35462; 360,000 compounds, 2.5% hits; max response, negative = inhibition, %; D3R cells, DiscoveRx beta-arrestin luminescence, antagonist mode; stronger effect = lower value; in the data active = max response below about -50%; inconclusive = no clear call, values can overlap the other calls; note: % is set by controls: 0 for no effect and ±100 for the full control effect
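Cells expressing the human receptor were seeded at 1500 cells/well, incubated overnight at 37 degrees C in 5% CO2, then exposed to library compounds with dopamine controls for 90 minutes at 37 degrees C before luminescent detection.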
D1 ag = activates the human D1 dopamine receptor; P21728; HEK293 T-REx D1 cells, calcium flux, agonist mode; activation, % at 2 µM; 360,000 compounds, 1% hits; AID 504660; in the data active = activation above about 30%; note: 0% is about no effect
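Agonism was scored from calcium flux recorded over 180 s (1 read/s) after pintool compound addition, following a 10-cycle baseline. Cells were inducible force-coupled HEK293 TREx D1, plated overnight at 30 C and loaded with no-wash calcium dye.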
Starred values were filed as active, the others as inactive; ? = inconclusive; . = no result given. A selection: hits, their analogues and other compounds. The true share with any hit is near 6%.

SMILES | D3 ag | D1 antagonist | D1 PAM | D3 antag | D1 ag
CCCCn1nc2cc(C(=O)NCc3ccccc3OC)ccc2c1OCC | 6 | 0 | -2 | 20 | 3
CC1CCCc2sc3nc(N4CCN(CCO)CC4)n4ncnc4c3c21 (configuration not stated) | -6 | 12 | -6 | -56* | 2
CCOc1ccc(-c2oc3ccccc3c(=O)c2O)cc1OCC | 4 | 4 | -2 | . | 7
O=C(C1=C[C@H](c2ccc(Br)cc2)C[C@H](OCCCCO)O1)N1CCN(Cc2ccccc2)CC1 | -11 | -30* | -3 | -24 | 7
Cc1cccc(N2C(=O)N(Cc3ccc(C(C)(C)C)cc3)c3ccccc3S2(=O)=O)c1 | 2 | -48* | 1 | . | 1
CCOc1ccc(N=Nc2ccc(O)c3ncccc23)cc1 | -3 | 2 | 10 | -58* | 10
C#CCOCCOCCOCCNc1nc(N2CCN(C(=O)[C@H]([C@@H](C)CC)n3cc([C@@H](N)CC(C)C)nn3)CC2)nc(N2CCN(C(=O)[C@H](Cc3ccc(O)cc3)n3cc([C@@H](N)C(C)CC)nn3)CC2)n1 (some centres not stated) | -74 | -1 | 0 | -50* | -4
O=C(Nc1ccccc1)c1cccc(S(=O)(=O)Nc2ccccn2)c1 | -3 | -7 | -5 | 0 | 4
CC(=O)c1c(O)cc(O)cc1CC(=O)O | 6 | -58* | -4 | 14 | 1
Cn1cc(CN2CCCC(C(=O)c3cc(F)ccc3F)C2)c2ccccc21 (configuration not stated) | -22 | 8 | -1 | -64* | 11
CCOc1cccc(N2CCN(CCNC(=O)Nc3ccc(C)cc3)CC2)c1C | 59* | -2 | -7 | ? | 14
COCCCNCCCCOc1ccc(Br)cc1C | -25 | -35* | -18 | -97* | 37*
CO[C@H]1C[C@@H]2CC[C@@H](C)[C@@](O)(O2)C(=O)C(=O)N2CCCC[C@H]2C(=O)O[C@H]([C@H](C)C[C@@H]2CC[C@@H](OC(=O)C(C)(CO)CO)[C@H](OC)C2)CC(=O)[C@H](C)/C=C(\C)[C@@H](O)[C@@H](OC)C(=O)[C@H](C)C[C@H](C)/C=C/C=C/C=C/1C | -4 | . | . | . | .
COc1cc(C(=O)Nc2cccc(-c3nc4cc(C)cc(C)c4o3)c2)cc(OC)c1OC | 52* | -4 | -8 | 41 | 3
CC(=O)Nc1ccc(NC(=O)C2Cc3c(-c4cccc(C(C)=O)c4)ccnc3O2)cc1 (configuration not stated) | -10 | . | . | 0 | .
CC1(C)CC(=O)C2=C(C1)Nc1ccccc1NC2c1ccccc1F (configuration not stated) | 7 | -4 | -2 | 6 | -2
Fc1ccc(Nc2cncc(-c3ccsc3)c2)cc1Cl | -14 | . | . | -52* | .
Cc1cc(C)c2c(n1)sc1c(=O)n(-c3ccccc3C(F)(F)F)nnc12 | 5 | 1 | 3 | . | 0
CCOC(=O)C1CCN(C(=O)CN2C(=O)c3ccccc3S2(=O)=O)CC1 | -6 | 1 | -2 | -15 | 4
COc1ccc(Cl)cc1NC(=O)CSc1c2c(nc3ccccc13)CCC2 | 4 | 0 | 3 | . | -2
CCOC(=O)C1CCCN(Cc2c(Cl)cccc2Cl)C1 (configuration not stated) | -7 | -36* | -7 | -20 | 2
Cc1cc(N2CCOCC2)n2ncc(-c3ccc(Cl)cc3)c2n1 | 6 | -33* | -5 | 0 | 2
CN(C)C=Nc1c(Br)cc(Br)c2nonc12 | 13 | -74* | 6 | 30 | 415*
Cc1ccc(C(=O)NCCc2ccccc2)cc1 | -3 | -15 | 2 | -15 | -5
Clc1cccc(CSc2nncn3c2cc2sccc23)c1 | -10 | 5 | -3 | . | 3
SMILES | D3 ag | D1 antagonist | D1 PAM | D3 antag | D1 ag
O=C(Cn1c(=O)nc(-c2ccccc2)c2cc(Cl)ccc21)NCCc1ccccc1 | 4 | -6 | -1 | . | -1
COc1ccc(/C=C/C(=O)N2CCCc3ccccc32)cc1 | -3 | -32* | -7 | 4 | 8
CCn1c(=O)c([N+](=O)[O-])c(NCC(O)c2ccccc2)c2ccccc21 (configuration not stated) | -9 | 1 | 1 | -14 | 4
COc1ccccc1CNC(=O)CSc1ncc2c(n1)-c1cc(Cl)ccc1N(Cc1ccccc1)S2(=O)=O | 2 | -7 | -5 | . | 3
COc1ccc(CCNc2nc3cc(OC)c(OC)cc3c3nc(-c4ccccc4)nn23)cc1OC | 2 | -22 | 0 | . | 1
COc1cc(OC)cc(-n2c(=O)c3ccccc3n(CC(=O)NCCc3ccc(OC)c(OC)c3)c2=O)c1 | -3 | 8 | 1 | . | 4
Cc1cc(N2CCCCC2)nc2ccc(NC(=O)/C=C/c3ccc(OCCC(C)C)cc3)cc12 | 3 | 4 | 0 | . | 0
CCOC(=O)C1CCCN(Cc2cc(Br)ccc2OC)C1 (configuration not stated) | -10 | 4 | -1 | -60* | 2
CC(=O)c1ccc(C)cc1OC(=O)c1cccc(F)c1 | 14 | -1 | -5 | 4 | 1
CCNc1c(NS(=O)(=O)c2ccc(Br)s2)c(=O)oc2ccccc12 | 3 | -41* | -3 | -11 | -3
CCN(CC(=O)Nc1c(F)cccc1F)C(=O)Cn1[nH]c(=O)c2ccccc2c1=O | -1 | -50* | -2 | 0 | 1
O=C(CN1C(=O)COc2ccccc21)NCCN1CCC(Cc2ccccc2)CC1 | -29 | -10 | -8 | -57* | 10
CC(=O)OCC(=O)[C@@]12OC(C)(C)O[C@@H]1C[C@H]1[C@@H]3C[C@H](F)C4=CC(=O)C=C[C@]4(C)[C@@]3(F)[C@@H](O)C[C@@]12C | 15 | -35* | -3 | 22 | 5
CN(C)c1ccc(NC(=O)CN2CCC(O)(c3ccccc3)CC2)cc1 | -17 | -5 | -5 | -79* | 2
COC(=O)CN1C(=O)Nc2ccc(C)cc2C1c1ccccc1 (configuration not stated) | 2 | 2 | 0 | -11 | 2
COc1ccc(NC(=O)Nc2cccc3c2O[C@H](CN(C)C(=O)Nc2ccc(OC)cc2)[C@@H](C)CN([C@H](C)CO)C3=O)cc1 | 33* | . | . | 65 | .
CCOC(=O)/C(=C/c1ccc(OC(F)F)cc1)C1=Nn2c(nnc2-c2ccc(Cl)cc2)SC1 | -17 | . | . | -62* | .
OCCNc1nc(-c2ccccc2)nc2ccccc12 | -2 | -35* | -8 | 1 | 4
CC(C)C[C@@H](CO)N(Cc1ccccc1)S(=O)(=O)N(Cc1ccccc1)[C@H](CO)CC(C)C | 48* | -18 | -7 | 129 | 18
COc1cccc(CN2CCCC(C(=O)N3CCCCC3)C2)c1OC (configuration not stated) | -6 | -2 | 0 | -61* | 3

Screens as filed in PubChem.
